In PubChem BioAssay AID1159580 (chemical genetic matrix, 2015):
The whole screen tested about 5,500 compounds, of which about 2,000 (36%) were called active. Not shown: some 18% with an inconclusive outcome. No stated cut-off is given here; in the data, active means normalized growth mostly below about 0.91 (no sharp cut-off); inconclusive means no clear call, values can overlap the other calls; inactive means mostly above about 0.92. Some of the results follow.

Experiment: chemical genetic growth profiling, strain panel (AID 1159580);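 further: tested at 20 µM; growth read once vehicle control cultures reached saturation at 30 °C; 1 = growth at the plate median or of vehicle wells; lower values mean less growth of the strain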
Conditions: growth OD

Measured: normalized growth

CCCCCCC(C)OC(=O)COc1ccc(Cl)cc1Cl (configuration not stated)
inactive: S. cerevisiae deletion strains, locus YJR075W, strain HOC1, active compounds read low 0.931 | S. cerevisiae deletion strains, locus YKL009W, strain mrt4, active compounds read low 0.992 | S. cerevisiae deletion strains, locus YKL068W, active compounds read low 0.998 | S. cerevisiae deletion strains, locus YKL085W, strain MDH1 (second series), active compounds read low 0.984 | S. cerevisiae deletion strains, locus YKL085W, strain MDH1, active compounds read low 0.984 | S. cerevisiae deletion strains, locus YKL160W, strain elf1, active compounds read low 0.996 | S. cerevisiae deletion strains, locus YKL190W, strain CNB1, active compounds read low 0.997 | S. cerevisiae deletion strains, locus YKR001C, strain vps1, active compounds read low 0.998 | S. cerevisiae deletion strains, locus YKR026C, strain gcn3, active compounds read low 0.989 | S. cerevisiae deletion strains, locus YKR091W, strain srl3, active compounds read low 0.993 | S. cerevisiae deletion strains, locus YLL001W, strain dnm1, active compounds read low 0.991 | S. cerevisiae deletion strains, locus YLL026W, active compounds read low 0.986 | S. cerevisiae deletion strains, locus YLL041C, strain sdh2, active compounds read low 0.994 | S. cerevisiae deletion strains, locus YLR027C, strain aat2, active compounds read low 0.995 | S. cerevisiae deletion strains, locus YLR039C, strain RIC1, active compounds read low 0.893 | S. cerevisiae deletion strains, locus YLR058C, strain SHM2, active compounds read low 0.996 | S. cerevisiae deletion strains, locus YLR102C, strain apc9, active compounds read low 1 | S. cerevisiae deletion strains, locus YLR113W, strain HOG1, active compounds read low 0.961 | S. cerevisiae deletion strains, locus YLR221C, strain rsa3, active compounds read low 0.989 | S. cerevisiae deletion strains, locus YLR258W, strain gsy2, active compounds read low 0.981 | S. cerevisiae deletion strains, locus YLR262C, strain YPT6 (second series), active compounds read low 0.971 | S. cerevisiae deletion strains, locus YLR262C, strain YPT6, active compounds read low 0.983 | S. cerevisiae deletion strains, locus YLR268W, strain sec22, active compounds read low 0.997 | S. cerevisiae deletion strains, locus YLR320W, strain mms22, active compounds read low 0.982 | S. cerevisiae deletion strains, locus YLR330W, strain CHS5, active compounds read low 0.992 | S. cerevisiae deletion strains, locus YLR342W, strain FKS1 (second series), active compounds read low 1.01 | S. cerevisiae deletion strains, locus YLR342W, strain FKS1, active compounds read low 0.987 | S. cerevisiae deletion strains, locus YLR357W, strain rsc2, active compounds read low 1.01 | S. cerevisiae deletion strains, locus YLR370C, strain arc18, active compounds read low 0.994 | S. cerevisiae deletion strains, locus YLR371W, strain rom2, active compounds read low 0.997 | S. cerevisiae deletion strains, locus YLR384C, strain iki3, active compounds read low 0.993 | S. cerevisiae deletion strains, locus YLR418C, strain cdc73, active compounds read low 0.965 | S. cerevisiae deletion strains, locus YML016C, strain PPZ1, active compounds read low 0.997 | S. cerevisiae deletion strains, locus YML032C, strain rad52, active compounds read low 1.01 | S. cerevisiae deletion strains, locus YML120C, strain ndi1, active compounds read low 0.983 | S. cerevisiae deletion strains, locus YML124C, strain tub3, active compounds read low 0.998 | S. cerevisiae deletion strains, locus YMR058W, strain fet3, active compounds read low 0.994 | S. cerevisiae deletion strains, locus YMR078C, strain ctf18, active compounds read low 1.01 | S. cerevisiae deletion strains, locus YMR125W, strain sto1, active compounds read low 0.983 | S. cerevisiae deletion strains, locus YMR129W, active compounds read low 0.994 | S. cerevisiae deletion strains, locus YMR205C, strain PFK2, active compounds read low 0.968 | S. cerevisiae deletion strains, locus YMR223W, strain ubp8, active compounds read low 0.989 | S. cerevisiae deletion strains, locus YMR231W, strain pep5, active compounds read low 0.993 | S. cerevisiae deletion strains, locus YMR263W, strain SAP30, active compounds read low 0.984 | S. cerevisiae deletion strains, locus YMR307W, strain GAS1, active compounds read low 0.869 | S. cerevisiae deletion strains, locus YNL067W, strain RPL9B, active compounds read low 0.985 | S. cerevisiae deletion strains, locus YNL071W, strain lat1, active compounds read low 0.982 | S. cerevisiae deletion strains, locus YNL128W, strain TEP1, active compounds read low 0.987 | S. cerevisiae deletion strains, locus YNL153C, strain GIM3, active compounds read low 0.996 | S. cerevisiae deletion strains, locus YNL183C, strain NPR1, active compounds read low 0.96 | S. cerevisiae deletion strains, locus YNL209W, strain ssb2, active compounds read low 0.995 | S. cerevisiae deletion strains, locus YNL233W, strain BNI4, active compounds read low 0.989 | S. cerevisiae deletion strains, locus YNL248C, strain rpa49, active compounds read low 0.984 | S. cerevisiae deletion strains, locus YNL250W, strain rad50, active compounds read low 1 | S. cerevisiae deletion strains, locus YNL271C, strain bni1, active compounds read low 1 | S. cerevisiae deletion strains, locus YNL298W, strain CLA4, active compounds read low 1 | S. cerevisiae deletion strains, locus YNL307C, strain MCK1, active compounds read low 0.993 | S. cerevisiae deletion strains, locus YNL322C, strain KRE1 (second series), active compounds read low 0.992 | S. cerevisiae deletion strains, locus YNL322C, strain KRE1, active compounds read low 0.992 | S. cerevisiae deletion strains, locus YNR049C, strain mso1, active compounds read low 0.984 | S. cerevisiae deletion strains, locus YNR052C, strain pop2, active compounds read low 1.01 | S. cerevisiae deletion strains, locus YOL006C, strain TOP1, active compounds read low 0.905 | S. cerevisiae deletion strains, locus YOL012C, strain htz1 0.707 | S. cerevisiae deletion strains, locus YOL147C, strain pex11, active compounds read low 1 | S. cerevisiae deletion strains, locus YOR001W, strain rrp6, active compounds read low 0.995 | S. cerevisiae deletion strains, locus YOR061W, strain CKA2, active compounds read low 0.981 | S. cerevisiae deletion strains, locus YOR069W, strain VPS5, active compounds read low 0.979 | S. cerevisiae deletion strains, locus YOR070C, strain gyp1, active compounds read low 0.985 | S. cerevisiae deletion strains, locus YOR080W, strain dia2, active compounds read low 0.995 | S. cerevisiae deletion strains, locus YOR083W, strain WHI5, active compounds read low 0.999 | S. cerevisiae deletion strains, locus YOR106W, strain vam3, active compounds read low 0.958 | S. cerevisiae deletion strains, locus YOR136W, strain idh2, active compounds read low 1.01 | S. cerevisiae deletion strains, locus YOR144C, strain elg1, active compounds read low 1.01 | S. cerevisiae deletion strains, locus YOR184W, strain ser1, active compounds read low 0.991 | S. cerevisiae deletion strains, locus YOR231W, strain MKK1, active compounds read low 1.04 | S. cerevisiae deletion strains, locus YOR265W, strain rbl2, active compounds read low 0.991 | S. cerevisiae deletion strains, locus YOR270C, strain vph1, active compounds read low 0.953 | S. cerevisiae deletion strains, locus YOR290C, strain snf2, active compounds read low 0.995 | S. cerevisiae deletion strains, locus YOR316C, strain cot1, active compounds read low 1 | S. cerevisiae deletion strains, locus YPL051W, strain arl3, active compounds read low 0.989 | S. cerevisiae deletion strains, locus YPL055C, strain LGE1, active compounds read low 0.94 | S. cerevisiae deletion strains, locus YPL078C, strain atp4, active compounds read low 0.988 | S. cerevisiae deletion strains, locus YPL106C, strain sse1, active compounds read low 1.01 | S. cerevisiae deletion strains, locus YPL240C, strain hsp82, active compounds read low 1 | S. cerevisiae deletion strains, locus YPL241C, strain CIN2, active compounds read low 0.995 | S. cerevisiae deletion strains, locus YPL256C, strain CLN2, active compounds read low 1.01 | S. cerevisiae deletion strains, locus YPR119W, strain clb2, active compounds read low 1 | S. cerevisiae deletion strains, locus YPR141C, strain kar3, active compounds read low 0.995 | S. cerevisiae deletion strains, locus YPR163C, strain tif3, active compounds read low 1.01 | S. cerevisiae deletion strains, locus YPR167C, strain met16, active compounds read low 1 | S. cerevisiae deletion strains, strain wtn01, active compounds read low 1 | S. cerevisiae strains, strain wild type, active compounds read low 0.981
